Eight molecules from PubChem BioAssay (NCI) can be followed below.

Assay in all cases: NCI-60 one-dose screen, 48 h (100 = growth as untreated, 0 = no growth, -100 = all killed)
Holding throughout (settings): 10 µM unless noted

For assay [1], the system named is SK-MEL-2 melanoma.
Assay [2] concerns EKVX NSCLC.
Assay [3] has as its system SN12C renal.
For assay [4], the system named is UO-31 renal.
In assay [5] the test system is TK-10 renal.
For assay [6], the system named is ACHN renal.
Assay [7] has as its system CAKI-1 renal.
Assay [8] deals with A498 renal.
For assay [9], the system named is CCRF-CEM leukemia.
In assay [10] the test system is MOLT-4 leukemia.
In assay [11] the test system is RPMI-8226 leukemia.
The subject of assay [12] is OVCAR-8 ovarian.
The subject of assay [13] is OVCAR-5 ovarian.
In assay [14] the test system is OVCAR-4 ovarian.
Assay [15] concerns SK-OV-3 ovarian.
In assay [16] the test system is IGROV1 ovarian.
Assay [17] concerns OVCAR-3 ovarian.
The subject of assay [18] is HS 578T breast.
Assay [19] deals with NCI/ADR-RES ovarian.
The test system of assay [20] is SR leukemia.

This is part of a sample that, as a whole, favours compounds with a hit. Of some 83,000 tested, about 20% had one in any assay.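 Cells were grown in 96-well plates and exposed to the test compound at a single concentration for 48 hours; results are reported as percent growth, with values below 10 considered active.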 Unmarked numbers belong to inactive results. Active and inactive are the calls of the source.

`N#Cc1cccc(-c2nc3ccccn3c2NCCN2CCOCC2)c1`: the growth was 100% in assay [1]; 104% in assay [2]; 96% in assay [3]; 73.3% in [4]; 101% in assay [5]; 98.3% in [6]. Also, the growth was 85.1% in assay [7]; 99.1% in assay [8]; 92.5% in [9]; 96.5% in [10]; 90.4% in [11]; 90.7% in assay [12]. The growth in [13] is 94.4%; in [14], 30%; in [15], 86.3%; in assay [16], 97.8%; in assay [17], 96.9%; in [18], 96.2%. In addition, the growth in [19] is 98.2%.
For the molecule `CN(C)c1ccc(/C=N/NC(=O)COc2cc(=O)n(C)c3ccccc23)cc1`, the growth in assay [1] was 111%; in assay [2] it was 103%; in [3], 99.5%; in assay [4], 71.7%; in assay [5], 119%; in [6] it was 90.6%. The growth in assay [7] was 83.7%; in assay [8], 104%; in assay [9], 106%; in assay [10] it was 104%; in assay [11], 107%; in assay [12], 103%. Besides, the growth in assay [13] is 94.2%; in [14], 113%; in [15], 112%; in [16] it was 87%; in [17] it was 112%; in assay [18], 120%. The growth in assay [19] was 108%.
As to `CN(C)c1cnccn1`, the growth in [1] was 85.4%; in assay [2] it was 104%; in assay [3], 88.6%; in assay [4], 84.2%; in assay [5], 145%; in [6], 87.1%. Further, the growth in [7] was 95.6%; in assay [8] it was 95.7%; in [9], 60.6%; in [10], 93.7%; in assay [11], 65.2%; in assay [12], 92.5%. Also, the growth was 114% in assay [13]; 82.3% in assay [14]; 90.9% in assay [15]; 91.1% in assay [16]; 104% in assay [17]; 88.6% in [19].
With `CCn1nc(C#Cc2c(C)ccc3c(Nc4ccc(Cl)cc4)nccc23)c2c(N)ncnc21`, the growth in assay [1] was -50.8% (active); in [2], 36.6%; in assay [3], 15.6%; in [4], 8.45% (active); in [5] it was 16.8%; in [6], 8.02% (active). The growth in [7] is 18.8%; in assay [8], 11.7%; in assay [9], 10.5%; in assay [10], 20.9%; in assay [11] it was 2.72% (active); in assay [12], 7.01% (active). The growth was 25.1% in assay [13]; 41.5% in assay [14]; -3.61% (active) in assay [15]; 12.5% in assay [16]; 7% (active) in assay [17]; 11.6% in [19].
With `Nc1c(-c2nc3ccc(Br)cc3c(=O)[nH]2)nnn1-c1ccccc1`, the growth in assay [1] is 94.6%; in [2], 101%; in assay [3], 95.5%; in [4] it was 106%; in assay [5], 84.3%; in assay [6], 71.6%. In addition, the growth in [7] was 103%; in assay [8], 87.4%; in assay [9] it was 93.3%; in [10], 85.1%; in assay [11] it was 92.1%; in [12] it was 97.7%. Further, the growth in assay [13] was 95.8%; in assay [14] it was 6.63% (active); in assay [15], 112%; in assay [16], 90.3%; in assay [17], 80.2%; in [18] it was 91.8%. For the same molecule, the growth in [19] is 80.9%.
In the case of `CCOC(=O)C(O)C(O)(c1ccccc1)c1ccccc1` (centres undefined), the growth in assay [1] is 102%; in assay [2], 100%; in assay [3] it was 99%; in [4], 91.2%; in [5], 100%; in [6], 97.4%. Moreover, the growth is 97% in assay [7]; 98.3% in assay [8]; 99.1% in [9]; 95% in [20]; 106% in [11]; 108% in assay [12]. In addition, the growth in assay [13] is 90.4%; in assay [14], 111%; in assay [15], 97%; in assay [16] it was 100%; in assay [17], 108%; in assay [18], 108%. For the same molecule, the growth in assay [19] is 102%.
In the case of `O=S(=O)(NCCNc1cc(-c2c(-c3cccc(O)c3)nc3sccn23)ccn1)c1ccc(Br)cc1`, the growth in [1] is 79.5%; in assay [2], 56.8%; in [3], 45.3%; in [4], -1.33% (active); in assay [5], 83.2%; in assay [6] it was 56.7%. The growth was 39% in [7]; 51.1% in assay [8]; 39.9% in assay [9]; 32.9% in assay [10]; 38.1% in assay [11]; 47.5% in [12]. The growth was 109% in [13]; 73.7% in assay [15]; 47.4% in assay [16]; 60.3% in assay [17]; 59.1% in assay [18]; 80.4% in assay [19].
In the case of `CS(=O)(=O)c1ccc(-c2[nH]c3ccc(F)cc3c2/C=N/NC(N)=S)cc1`, the growth in [1] is 27.4%; in [2], 31.8%; in assay [3], 21%; in assay [4] it was 40.2%; in assay [5] it was 37.8%; in [6], 25.2%. Moreover, the growth in assay [7] is 39.4%; in assay [8], 17%; in assay [9], 2.97% (active); in assay [10], 11.7%; in assay [11], 12%; in [12] it was 20.8%. For the same molecule, the growth in [13] is 28.2%; in assay [14], 50%; in assay [15] it was 13.4%; in assay [16], 29%; in [17] it was 11.8%; in assay [18], 28%. In assay [19], the growth was 11.1%.
